# Reference: PubChem BioAssay (NCATS)
# Values without a mark were called inactive. Records with an inconclusive call do not appear. Entries that show only a call come without a potency. Calls of active or inactive are those of the source. Unless noted, calls come from the whole dose curve; as a rule, active = well fitted curve in the direction sought with a large enough effect; inconclusive = small, poorly fitted or top-dose-only effect, or another doubt; inactive = no such curve, though single readings can be large; an effect the other way counts as inactive or inconclusive.
# Key:
# [1] = NS1 protein of Zika virus - qHTS assay to identify small molecule inhibitors in human HEK 293 cells (AID 1347053); note: nearly all actives have a fitted effect of over 55% in size
# Outline: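 Inhibition of NS1 expression was scored in HEK 293 cells given compound 1 h ahead of MR766 virus (MOI = 0.5). Following 24 h at 37 C, two anti-NS1 antibodies generated a TR-FRET signal, scaled between uninfected and infected controls.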
# [2] = target: T1, Tyrosine-protein phosphatase non-receptor type substrate 1 (Homo sapiens) + Leukocyte surface antigen CD47 (Homo sapiens) (UniProt P78324+Q08722); experiment: CD47-SIRPalpha protein protein interaction - LANCE assay qHTS validation (AID 1347057; active = well fitted curve in the direction sought with a large enough effect in the signal ratio, with a control signal flat, not every such curve was filed as active; the % refers to the signal ratio)
# T1 sequence (P78324 whole entry, looked up): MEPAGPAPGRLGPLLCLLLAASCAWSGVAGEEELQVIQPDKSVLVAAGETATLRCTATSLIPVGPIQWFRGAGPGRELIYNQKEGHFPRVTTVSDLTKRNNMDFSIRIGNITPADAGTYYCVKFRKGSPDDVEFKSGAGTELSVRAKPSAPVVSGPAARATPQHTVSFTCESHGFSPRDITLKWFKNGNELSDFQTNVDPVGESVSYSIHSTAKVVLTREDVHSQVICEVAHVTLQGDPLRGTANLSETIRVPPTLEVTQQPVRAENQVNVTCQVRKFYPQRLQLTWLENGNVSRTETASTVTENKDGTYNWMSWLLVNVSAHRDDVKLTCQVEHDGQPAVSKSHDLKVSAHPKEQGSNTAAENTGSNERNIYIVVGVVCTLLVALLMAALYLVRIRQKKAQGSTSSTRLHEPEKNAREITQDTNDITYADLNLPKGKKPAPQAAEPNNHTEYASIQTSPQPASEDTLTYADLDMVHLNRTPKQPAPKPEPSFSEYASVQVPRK
# T1 sequence (Q08722 whole entry, looked up): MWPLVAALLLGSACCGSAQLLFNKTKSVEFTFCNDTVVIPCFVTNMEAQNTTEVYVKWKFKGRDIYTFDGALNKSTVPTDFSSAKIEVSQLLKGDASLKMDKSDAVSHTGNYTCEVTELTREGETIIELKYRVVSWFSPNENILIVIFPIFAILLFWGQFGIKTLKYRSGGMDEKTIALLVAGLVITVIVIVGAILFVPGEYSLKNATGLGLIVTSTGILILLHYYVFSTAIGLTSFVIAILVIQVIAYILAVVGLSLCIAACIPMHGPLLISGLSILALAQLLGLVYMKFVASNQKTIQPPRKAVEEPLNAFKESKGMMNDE
# Outline: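 First, His-tagged CD47 and Eu-labelled anti-His antibody met the compound for 30 min; next, site-specifically biotinylated SIRPalpha was added for 30 min; finally streptavidin-APC was added before reading the TR-FRET ratio.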
# [3] = target: T1, Tyrosine-protein phosphatase non-receptor type substrate 1 (Homo sapiens) + Leukocyte surface antigen CD47 (Homo sapiens); experiment: CD47-SIRPalpha protein protein interaction - HTRF assay qHTS validation (AID 1347058; active = well fitted curve in the direction sought with a large enough effect in the signal ratio, not every such curve was filed as active; the % refers to the signal ratio)
# Outline: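 TR-FRET read (Ch1/Ch2 ratio) of soluble extracellular CD47 and Avi-biotinylated SIRPalpha domains in PBS pH 7.4 with 0.05% IGEPAL; 7-point compound titration. Sequential 30 min room-temperature steps; non-biotinylated SIRPalpha as control inhibitor.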
# [4] = target: T1, Tyrosine-protein phosphatase non-receptor type substrate 1 (Homo sapiens) + Leukocyte surface antigen CD47 (Homo sapiens); experiment: CD47-SIRPalpha protein protein interaction - Alpha assay qHTS validation (AID 1347059);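 note: bead proximity luminescence from CD47 binding SIRPalpha after compound preincubation with SIRPalpha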; note: potency is the fitted concentration of half-maximal effect
# Outline: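 Soluble extracellular domains: Avi-tag biotinylated SIRPalpha (25 nM) preincubated 30 min RT with compound, then 6His-CD47 (12.5 nM) 30 min; Ni-NTA acceptor and streptavidin donor beads (10 ug/mL) 30 min, AlphaScreen read. PBS pH 7.4, 0.05% IGEPAL.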
# [5] = target: Parathyroid hormone/parathyroid hormone-related peptide receptor (Homo sapiens) (UniProt Q03431); experiment: qHTS for PTHR1 Agonists: Optimization Screen against the NCGC LOPAC library (AID 1347079);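 note: GloSensor cAMP luminescence in HEK-293 GP2 cells expressing human PTHR1 with IBMX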; note: potency is the fitted concentration of half-maximal effect
# Sequence of Parathyroid hormone/parathyroid hormone-related peptide receptor (Homo sapiens) (Q03431 whole entry, looked up): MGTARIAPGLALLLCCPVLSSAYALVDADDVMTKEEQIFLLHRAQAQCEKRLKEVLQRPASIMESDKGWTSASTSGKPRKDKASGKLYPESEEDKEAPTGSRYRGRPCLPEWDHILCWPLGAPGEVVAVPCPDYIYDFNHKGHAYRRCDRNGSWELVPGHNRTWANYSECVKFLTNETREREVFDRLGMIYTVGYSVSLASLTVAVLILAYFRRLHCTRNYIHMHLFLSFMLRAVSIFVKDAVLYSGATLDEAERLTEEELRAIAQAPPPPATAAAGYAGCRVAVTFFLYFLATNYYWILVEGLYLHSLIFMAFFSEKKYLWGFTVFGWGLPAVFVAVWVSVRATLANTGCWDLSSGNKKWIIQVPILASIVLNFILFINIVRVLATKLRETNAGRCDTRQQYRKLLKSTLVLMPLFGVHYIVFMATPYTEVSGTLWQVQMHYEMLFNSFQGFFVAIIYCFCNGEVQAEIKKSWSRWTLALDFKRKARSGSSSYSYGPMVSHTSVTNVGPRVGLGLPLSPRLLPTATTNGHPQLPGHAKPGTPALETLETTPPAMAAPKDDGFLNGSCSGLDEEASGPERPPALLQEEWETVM
# Outline: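 Agonist readout: GloSensor cAMP luminescence, read after 15 min at room temperature. HEK-293-derived GP2 line carries PTHR1; compounds tested as a titration for 1 hr at 37C in presence of IBMX. M-PTH (1-15) served as control.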
# [6] = target: N-terminal Xaa-Pro-Lys N-methyltransferase 1 (Homo sapiens) (UniProt Q9BV86); experiment: qHTS Assay for Inhibitors of N-terminal methyltransferase 1 (NTMT1): LOPAC validation of the NTMT1 SAHH-coupled ThioGlo3 Assay (AID 1347143); note: nearly all actives have a fitted effect of over 70% in size; note: potency is the fitted concentration of half-maximal effect
# Sequence of N-terminal Xaa-Pro-Lys N-methyltransferase 1 (Homo sapiens) (Q9BV86 whole entry, looked up): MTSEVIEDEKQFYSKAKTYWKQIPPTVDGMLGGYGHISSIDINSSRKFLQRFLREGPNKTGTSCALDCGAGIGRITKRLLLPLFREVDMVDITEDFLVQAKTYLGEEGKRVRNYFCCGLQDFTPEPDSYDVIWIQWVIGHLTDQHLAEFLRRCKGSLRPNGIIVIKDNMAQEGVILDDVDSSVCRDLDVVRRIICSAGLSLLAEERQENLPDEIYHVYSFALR
# Outline: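 Fluorescence read-out (excitation 340nm, emission 450nm) of SAH-derived thiol, measured via SAHH coupling and ThioGlo3, taken immediately and after a 30 min room-temperature reaction, then normalized to the background read. Enzyme: NTMT1 at 125nM; cofactor SAM 100uM in the added reagent.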
# [7] = target: Furin (Homo sapiens) (UniProt P09958); experiment: Furin counterscreen qHTS for Zika virus inhibitors (AID 1347149);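 note: purified recombinant full-length human furin enzyme at 5 nM; fluorescence gain from furin cutting a BOC-RVRR-AMC peptide substrate over 15 min; top concentration of the series differs between compounds; nearly all actives have a fitted effect of over 70% in size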
# Sequence of Furin (Homo sapiens) (P09958 whole entry, looked up): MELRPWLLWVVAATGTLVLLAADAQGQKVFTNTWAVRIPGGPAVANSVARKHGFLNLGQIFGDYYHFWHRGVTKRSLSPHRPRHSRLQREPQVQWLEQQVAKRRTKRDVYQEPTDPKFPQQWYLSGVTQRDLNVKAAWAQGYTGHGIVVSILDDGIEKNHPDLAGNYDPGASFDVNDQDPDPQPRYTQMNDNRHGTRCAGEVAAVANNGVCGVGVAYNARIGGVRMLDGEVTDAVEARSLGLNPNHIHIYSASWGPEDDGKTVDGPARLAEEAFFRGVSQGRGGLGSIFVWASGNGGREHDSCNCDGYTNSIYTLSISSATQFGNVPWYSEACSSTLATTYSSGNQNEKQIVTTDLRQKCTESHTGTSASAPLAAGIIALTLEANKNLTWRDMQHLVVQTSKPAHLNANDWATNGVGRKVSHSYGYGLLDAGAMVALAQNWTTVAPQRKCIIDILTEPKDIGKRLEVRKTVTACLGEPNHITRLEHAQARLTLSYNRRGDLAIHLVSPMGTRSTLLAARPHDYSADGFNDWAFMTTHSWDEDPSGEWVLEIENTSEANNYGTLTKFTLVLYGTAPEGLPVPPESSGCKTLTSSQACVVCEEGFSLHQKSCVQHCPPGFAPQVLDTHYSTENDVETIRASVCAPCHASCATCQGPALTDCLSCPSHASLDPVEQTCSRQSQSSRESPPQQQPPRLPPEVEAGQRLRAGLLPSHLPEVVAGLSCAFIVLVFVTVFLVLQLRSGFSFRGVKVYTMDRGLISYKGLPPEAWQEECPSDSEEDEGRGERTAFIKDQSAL
# Outline: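 Fluorogenic cleavage of BOC-RVRR-AMC (2 microM final, Km ~15 µM) was monitored (ex 340, em 450 nm) at 37C after 15 min RT preincubation of 5 nM furin with compounds in HEPES pH 7.0 buffer with CaCl2 and Triton X-100. Percent inhibition was fitted to a 4-parameter Hill curve.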
# [8] = tested on: Zika virus NS2B-NS3 protease (unlinked); experiment: Optimization of GU AMC qHTS for Zika virus inhibitors: Unlinked NS2B-NS3 protease assay (AID 1347151); note: nearly all actives have a fitted effect of over 80% in size; note: potency is the fitted concentration of half-maximal effect
# Outline: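 In this qHTS, compounds acted on 25 nM unlinked Zika NS2B–NS3 in pH 8.0 Tris/Tween buffer. Cleavage of an AMC peptide ran 15 min at room temperature, to about 20% conversion.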
# [9] = tested on: Zika virus NS2B-NS3 protease (linked construct); experiment: Confirmatory screen NINDS AMC qHTS for Zika virus inhibitors (AID 1347152);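 note: AMC fluorescence gain from cleaved Bz-Nle-KRR-AMC substrate over 15 min; top concentration of the series differs between compounds; nearly all actives have a fitted effect of over 70% in size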
# Outline: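 Concentration-response confirmation used the NINDS linked protease (NS2B hydrophilic domain joined to NS3 protease domain), 1 nM, with a 15-min compound preincubation. Substrate, Nle-KRR-AMC at 10 microM, was read by UV fluorescence before and after 15 min.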
# [10] = tested on: Zika virus NS2B-NS3 protease (unlinked complex); experiment: Confirmatory screen GU AMC qHTS for Zika virus inhibitors (AID 1347153); note: nearly all actives have a fitted effect of over 70% in size
# Outline: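 Compounds were preincubated 15 min at room temperature with 25 nM noncovalent NS2B-NS3 protease at pH 8.0; AMC substrate added at 10 microM and 15-min fluorescence gain (340/450 nm) converted to percent inhibition, fitted 4-parameter.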
# [11] = tested on: Zika virus NS2B-NS3 protease (linked construct); experiment: 384 well plate NINDS Rhodamine confirmatory qHTS for Zika virus inhibitors (AID 1347164); note: potency is the fitted concentration of half-maximal effect; nearly all actives have a fitted effect of over 65% in size
# Outline: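 Cleavage of Ac-LKRR-Rhodamine 110 (10 microM final) by linked protease (final 5, 30 or 60 nM) was followed as fluorescence at 485/538 nm after 25 min, room temperature, dark. Compounds preincubated ~15 min.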
# [12] = Vero cells viability qHTS for Zika virus inhibitors (AID 1347167)
# Outline: (§1)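 Counter-screen for cytotoxicity of hits from NS2B-NS3 protease qHTS. Overnight-attached cells (2.5 x 10^5 cells/mL, DMEM/4% FBS) were dosed in titration, incubated 24 to 48 hours, then assayed by CellTiter Glo.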
# [13] = HepG2 cells viability qHTS for Zika virus inhibitors (AID 1347168)
# Outline: as §1
# [14] = tested on: Zika virus NS2B-NS3 protease; experiment: Primary screen GU AMC qHTS for Zika virus inhibitors (AID 1347154); note: nearly all actives have a fitted effect of over 70% in size; note: potency is the fitted concentration of half-maximal effect
# Outline: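 Unlinked Zika NS2B hydrophilic domain/NS3 protease domain noncovalent complex (25 nM final) in 10 mM Tris-HCl pH 8.0, 0.01% Tween 20, with AMC peptide substrate. Fluorescence (ex 340, em 450 nm) change over 15 min, room temperature; percent inhibition fitted to 4-parameter Hill equation.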
# [15] = tested on: Zika virus NS2B-NS3 protease (linked); experiment: 384 well plate NINDS AMC confirmatory qHTS for Zika virus inhibitors (AID 1347163); note: potency is the fitted concentration of half-maximal effect; nearly all actives have a fitted effect of over 50% in size
# Outline: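 Linked NS2B-NS3 protease (final 5 nM, 30 nM or 60 nM) was preincubated with compounds (final up to 1 mM) for ~15 minutes. Ac-VKTGKR-AMC substrate (final 30 microM) then reacted for 25 minutes at room temperature in the dark. Fluorescence (ex 355/em 460 nm) was normalized to no-enzyme and no-inhibitor controls.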
# [16] = target: Lysine-specific demethylase 5B (Homo sapiens) (UniProt Q9UGL1); experiment: Optimization screen for KDM5B Histone Demethylases FDH coupled qHTS against the LOPAC library (AID 1347166); conditions: KDM5B demethylation, FDH-coupled NADH fluorescence (FDH is formaldehyde dehydrogenase); at 57.5 µM (top of the series)
# Sequence of Lysine-specific demethylase 5B (Homo sapiens) (Q9UGL1 whole entry, looked up): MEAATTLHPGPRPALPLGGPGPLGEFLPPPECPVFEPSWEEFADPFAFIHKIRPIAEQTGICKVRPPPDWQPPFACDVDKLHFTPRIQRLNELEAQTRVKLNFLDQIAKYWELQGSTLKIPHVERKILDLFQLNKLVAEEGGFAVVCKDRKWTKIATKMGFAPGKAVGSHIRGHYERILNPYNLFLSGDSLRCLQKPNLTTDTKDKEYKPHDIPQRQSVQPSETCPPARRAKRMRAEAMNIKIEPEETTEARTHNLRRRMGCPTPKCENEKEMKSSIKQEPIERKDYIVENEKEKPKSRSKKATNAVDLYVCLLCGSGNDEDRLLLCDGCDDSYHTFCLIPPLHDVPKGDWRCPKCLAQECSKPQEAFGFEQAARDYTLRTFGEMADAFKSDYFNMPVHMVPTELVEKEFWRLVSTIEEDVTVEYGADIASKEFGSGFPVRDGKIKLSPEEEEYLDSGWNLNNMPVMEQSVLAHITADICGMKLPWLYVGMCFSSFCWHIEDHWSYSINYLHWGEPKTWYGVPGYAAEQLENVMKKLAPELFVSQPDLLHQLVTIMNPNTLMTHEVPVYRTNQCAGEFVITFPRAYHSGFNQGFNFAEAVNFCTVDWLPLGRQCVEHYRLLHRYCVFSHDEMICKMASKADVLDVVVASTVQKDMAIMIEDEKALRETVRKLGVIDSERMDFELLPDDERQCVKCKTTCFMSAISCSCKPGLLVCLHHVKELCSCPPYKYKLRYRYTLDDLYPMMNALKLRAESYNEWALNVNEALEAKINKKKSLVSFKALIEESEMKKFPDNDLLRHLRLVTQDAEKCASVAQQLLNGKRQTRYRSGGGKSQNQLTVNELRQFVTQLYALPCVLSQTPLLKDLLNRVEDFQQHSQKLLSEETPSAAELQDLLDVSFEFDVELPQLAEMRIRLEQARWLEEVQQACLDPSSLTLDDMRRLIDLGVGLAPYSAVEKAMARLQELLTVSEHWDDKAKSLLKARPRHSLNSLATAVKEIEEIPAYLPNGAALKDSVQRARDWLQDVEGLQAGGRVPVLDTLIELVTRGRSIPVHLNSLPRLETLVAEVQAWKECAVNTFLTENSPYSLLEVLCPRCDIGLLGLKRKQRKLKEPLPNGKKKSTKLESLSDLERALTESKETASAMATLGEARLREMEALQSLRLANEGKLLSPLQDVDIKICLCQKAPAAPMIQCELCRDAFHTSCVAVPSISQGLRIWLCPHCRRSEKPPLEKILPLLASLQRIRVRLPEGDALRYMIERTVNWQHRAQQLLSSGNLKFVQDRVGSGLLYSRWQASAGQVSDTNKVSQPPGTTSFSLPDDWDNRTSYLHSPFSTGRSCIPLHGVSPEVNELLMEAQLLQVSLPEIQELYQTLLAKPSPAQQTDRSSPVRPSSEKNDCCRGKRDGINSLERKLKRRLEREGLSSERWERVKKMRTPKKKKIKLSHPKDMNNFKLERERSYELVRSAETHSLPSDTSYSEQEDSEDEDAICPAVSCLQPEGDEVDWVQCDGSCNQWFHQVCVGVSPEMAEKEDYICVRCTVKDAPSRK
# Outline: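 KDM5BDeltaAP (200nM final) preincubated 10 min with compound, then 12.5uM H3K4Me3, 25uM a-ketoglutarate, ascorbate, Fe(II), NAD+ and FDH added; 50mM HEPES pH 7.5, 0.01% Tween-20. NADH fluorescence (340/450 nm) change over 30 min, room temperature.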
SMILES,Potency [1],Potency [2],outcome [3],Potency [4],Potency [5],Potency [6],Potency [7],Potency [8],Potency [9],Potency [10],Potency [11],Potency [12],outcome [13],Potency [14],Potency [15],"activity, negative = inhibition [16]"
C=CCN1CCc2c(cc(O)c(O)c2Br)[C@@H](c2ccccc2)C1,inactive,inactive,inactive,inactive,inactive,35.5 µM (active),inactive,18.9 µM (active),inactive,inactive,8.91 µM (active),inactive,inactive,,,
O=C1Nc2ccc(I)cc2/C1=C/c1cc(Br)c(O)c(Br)c1,inactive,inactive,inactive,14.7 µM (active),inactive,56.2 µM (active),,5.97 µM (active),,,2.51 µM (active),,,inactive,89.1 µM (active),-25%
Nc1nc2[nH]c(=O)cnc2c(=O)[nH]1,inactive,inactive,inactive,inactive,inactive,56.2 µM (active),,13.4 µM (active),,,,,,,,
NC(N)=NC(N)=Nc1cccc(Cl)c1,inactive,inactive,inactive,inactive,inactive,inactive,,inactive,,,,,,inactive,,-3.11%
Nc1ncnc2c1ncn2C1CCCO1 (centres undefined),inactive,inactive,inactive,inactive,inactive,inactive,,inactive,,,,,,inactive,,-7.06%
Cc1nc2c(OCc3ccccc3)cccn2c1CC#N,inactive,inactive,inactive,inactive,inactive,inactive,,inactive,,,,,,inactive,,0.134%
O=C(O)c1cccnc1C(=O)O,inactive,inactive,inactive,16.5 µM (active),inactive,inactive,,inactive,,,,,,inactive,,6.25%
[N-]=[N+]=Nc1ccc(C(=O)CSC[C@H](NC(=O)CC[C@H](N)C(=O)O)C(=O)NCC(=O)O)cc1,inactive,inactive,inactive,inactive,inactive,inactive,,7.52 µM (active),,,,,,,,
N[C@H](C(=O)O)c1cc(O)cc(O)c1,inactive,inactive,inactive,inactive,inactive,inactive,,inactive,,,,,,inactive,,-24%
CC(=O)NNC(=O)N1Cc2ccccc2Oc2ccc(Cl)cc21,inactive,inactive,inactive,inactive,inactive,inactive,,inactive,,,,,,inactive,,-5.14%
C=CCn1c(=O)c2c(nc(-c3ccc(S(=O)(=O)O)cc3)n2C)n(C)c1=O,inactive,inactive,inactive,inactive,inactive,15.8 µM (active),,2.99 µM (active),,,,,,5.32 µM (active),,-806% (active)
Oc1cc(O)c2c(c1)O[C@H](c1ccc(O)c(O)c1)[C@@H](O)C2,inactive,inactive,inactive,inactive,inactive,44.7 µM (active),,,,,,,,,,
CCCCCC(O)CCCC(=O)O (centres undefined),inactive,inactive,inactive,inactive,inactive,inactive,,inactive,,,,,,inactive,,-6.03%
O=C(O)/C=C/c1ccc(O)c(O)c1,inactive,inactive,inactive,inactive,inactive,44.7 µM (active),,inactive,,,,,,,,
CC(C)Cn1c(=O)n(C)c(=O)c2[nH]cnc21,inactive,inactive,inactive,inactive,4.23 µM (active),inactive,,inactive,,,,,,inactive,,-4.21%
CC(=O)SC1CC2=CC(=O)CC[C@]2(C)C2CC[C@@]3(C)C(CC[C@@]34CCC(=O)O4)C12 (some centres undefined),inactive,inactive,inactive,inactive,inactive,inactive,,inactive,,,,,,,,0.621%
CC(N)(C(=O)O)c1ccc(C(=O)O)cc1 (centres undefined),inactive,inactive,inactive,inactive,inactive,inactive,,inactive,,,,,,inactive,,-6.58%
N[C@H]1CONC1=O,inactive,inactive,inactive,inactive,inactive,inactive,,inactive,,,,,,,,-4.96%
CN(CC[C@@H](Oc1ccc(C(F)(F)F)cc1)c1ccccc1)CC(=O)O,inactive,inactive,inactive,inactive,inactive,inactive,,inactive,,,,,,,,-7.4%
N[C@H](C(=O)O)[C@H](Cc1ccccc1)C(=O)O,inactive,inactive,inactive,inactive,inactive,inactive,,inactive,,,,,,,,-9.48%
CCCCC[C@H](CC(=O)NO)C(=O)N[C@H](C(=O)N1CCC[C@H]1CO)C(C)C,inactive,inactive,inactive,inactive,inactive,inactive,,inactive,,,,,,,,9.91%
C=C(C)C1CC=C(C(=O)O)CC1 (centres undefined),inactive,inactive,inactive,inactive,inactive,inactive,,inactive,,,,,,,,1.54%
